The results in this text go back to PubChem BioAssay AID2315 (National Center for Advancing Translational Sciences (NCATS), 2010).

Values joined by “and” are separate entries in the source; they are usually repeats but may differ in a detail not shown here. Identical values can stand only once. In all, about 290,000 compounds went through this assay and about 27,000 (9.3%) were called active. This is one part of a sample in which actives are shown more often than they occur. No stated cut-off is given here; in the data, active means inhibition mostly above about 28% (no sharp cut-off); inactive means mostly below about 43%.

This experiment in a line: A qHTS for Small Molecule Inhibitors of Shiga Toxin. Further: 0% is about no effect. To be noted: Vero cells, Shiga toxin protein synthesis inhibition reporter; at 38.7 µM, stronger effect = higher value. In general terms: In qHTS, concentration-response curves come from the screen itself.
By inhibition is commonly meant the drop in the measured response relative to a control, in per cent. Regarding `O=C(CC1NCCNC1=O)Nc1cc(Cl)cc(Cl)c1` (centres undefined), the inhibition is -12.8% (inactive). With `O=c1c2ccccc2nc(N/N=C/c2ccccc2)n1O` the figure was 4.04% (inactive). With `Cc1ccc(C(=O)OCC(=O)NC(=O)Cc2ccccc2)c(O)c1` the figure was -0.702% (inactive). Regarding `O=C(NCc1ccco1)/C(=C/c1ccco1)NC(=O)c1ccccc1`, the inhibition is -2.21% (inactive). For the compound `Cn1nccc1/C=N\NC(=O)c1ccc(Cl)cc1`, the inhibition was 30.8% (active).

Turning to `COc1ccc(NC(=S)N2CCCC(CO)C2)c(OC)c1` (centres undefined), the inhibition was -3.35% (inactive).

Consider `CCOC(=O)c1c(S(=O)(=O)Nc2ccc(CN3CCC(C)CC3)cc2)c(C)n(C)c1C`, for which the inhibition was -3.73% (inactive). As to `Cc1ccc2sc(N(CCN(C)C)C(=O)/C=C/c3cccs3)nc2c1C`, the inhibition was -3.15% (inactive). On to `Cc1ccccc1CSc1nnc(-c2ccccn2)n1N`, for which the inhibition is 62.4% (active). The value for `CC(C)C(OC(=O)c1cccs1)C(=O)NC1CCCCC1` (centres undefined) was 8.34% (inactive). With `Cc1cccc(-n2c(O)c(C=Nc3ccccc3N)c(=O)[nH]c2=O)c1`, the inhibition is 57% (active). Consider `Cc1oc(-c2ccccc2F)nc1CS(=O)CC(=O)NCCN1CCCCC1C` (centres undefined), for which the inhibition is -8.05% (inactive).

As to `CC(=O)c1ccc(S(=O)(=O)NCc2nnnn2-c2ccccc2)cc1`, the inhibition was -2.55% (inactive).

For `Nc1nnnn1/N=C/c1cc([N+](=O)[O-])ccc1O`, the inhibition is 19.7% (inactive).

Take `O=C(NC1=NCCS1)[C@H](Cc1ccccc1)N1C(=O)c2ccccc2C1=O`: the inhibition is -5.83% (inactive). For the compound `Cc1cc(C(=O)N/N=C/c2ccc(N3CCOCC3)cc2)c(C)o1`, the inhibition is 46.9% (inactive). For `CS(=O)(=O)N(CC(=O)N1CCCCCC1)c1cccc(Cl)c1Cl`, the inhibition was -8.4% (inactive). On to `C/C(=N\N1CCN(Cc2ccc(C)cc2)CC1)c1ccco1`, for which the inhibition is 31.8% (active). With `Cn1c(=O)oc2cc(S(=O)(=O)NCCC(=O)NCc3ccccc3Cl)ccc21` the figure was -2.59% (inactive); with `O=C(c1ccc[nH]c1=S)N1CCN(S(=O)(=O)c2ccc(Br)cc2Cl)CC1`, -6.76% (inactive); with `Cn1ccnc1SCC(=O)Nc1ccc2c(c1)OCCO2`, 7.65% (inactive).

Regarding `CSc1ccccc1OCc1cc(C(=O)N(C)CCc2c(C)n[nH]c2C)no1`, the inhibition is -3.19% (inactive).

With `COC(=O)c1c(C)[nH]c(C(=O)NCCc2ccc(S(N)(=O)=O)cc2)c1C`, the inhibition is 2.99% (inactive). With `CCCn1c(C)cc(C(=O)COC(=O)c2c(C)nn(-c3ccccc3)c2C)c1C` the figure was 37.3% (active).

Take `O=C(NC1CCCCCCC1)c1cccs1`: the inhibition was 88.4% (active). The value for `O=C(O)c1ccc(NC(=O)c2ccc(COc3ccc(Cl)cc3)o2)cc1` was -8.9% (inactive); that for `Cc1ccc(C(=O)N/C(=C/c2cccs2)C(=O)NCC2CCCO2)cc1` (centres undefined) was 16.9% (inactive).

In the case of `COC(=O)c1ccc(C2C3=C(Nc4nnnn42)c2ccccc2OC3)cc1` (centres undefined), the inhibition is -11.2% (inactive).

For the compound `Cc1ccc(C(=O)Cc2nnc(C)s2)cc1`, the inhibition is 58.4% (active). Take `CCOC(=O)c1cn[nH]c1NC(=S)Nc1ccccc1`: the inhibition is 57.1% (active). The value for `COC(=O)c1ccc(COc2ccc(/C=C/C(=O)c3ccc(OC)c(CSCC(=O)O)c3)cc2OC)cc1` was 10.1% (inactive); that for `CCN(CC)c1ccc(C(=O)Nn2c(C)nc3ccccc3c2=O)cc1` was 1.76% (inactive). As to `COc1ccccc1-c1noc(CSc2nc(C)cc(=O)[nH]2)n1`, the inhibition is -3.44% (inactive). The value for `NC(=O)Cn1c(=O)oc2ccccc21` was 18.3% (inactive); that for `O=S(=O)(NCC1CN(S(=O)(=O)c2ccc3c(c2)OCCO3)C1)c1c(F)cccc1F` was -12.4% (inactive); that for `O=S(=O)(Nc1ccccc1Cl)c1cccc2nsnc12` was -3.15% (inactive). As to `[2H]C(CCOS(N)(=O)=O)c1ccccc1` (centres undefined), the inhibition was -5.48% (inactive).

For `O=C(O)c1ccc(COCC(F)(F)F)cc1`, the inhibition was 8.49% (inactive). The value for `O=C(CSc1nc2nccnc2c(=O)n1Cc1cccs1)Nc1ccccc1F` was 18.1% (inactive).

Turning to `COc1ccc(N2CCN(C(=O)c3ccc4c(Cl)c5c(nc4c3)CCCC5)CC2)cc1`, the inhibition is -17.4% (inactive).

For the compound `CC1CN(C(=S)Nc2ccc(Br)cc2Cl)CC(C)O1` (centres undefined), the inhibition is -7.71% (inactive). As for `Cc1ccc(C(=O)/C=C/c2c(C)nn(-c3ccccc3)c2Cl)cc1`, the inhibition was 45.2% (active). With `O=C(c1cccs1)N1CCC(c2nc3ccccc3s2)CC1` the figure was 18.9% (inactive); with `CCCNC(=O)c1c(N)n(-c2ccc(S(N)(=O)=O)cc2)c2nc3ccccc3nc12`, -14.1% (inactive). The value for `Nc1nnc(SCCN2C(=O)c3ccccc3S2(=O)=O)s1` was -8.37% (inactive). For `CCCOC1CCCN(C(=O)c2cc(COc3cncc(Cl)c3)on2)C1` (centres undefined), the inhibition is 54.4% (active). The value for `COc1ccc(CNc2nccs2)cc1` was -0.77% (inactive); that for `Cc1ccc(NS(=O)(=O)c2ccc(-c3ccc(=O)[nH]n3)o2)c(C)c1` was -12.5% (inactive). With `Cn1c(=O)c2c(nc(NCCc3ccccc3)n2Cc2ccccc2)n(C)c1=O` the figure was -11.5% (inactive); with `COc1ccc(OC)c(NC(=O)CSc2nc(-c3ccccc3)cc(=O)[nH]2)c1`, -4.35% (inactive); with `COC(c1ccccc1)(c1ccccc1)C(Oc1nc(C)cc(C)n1)C(=O)O` (centres undefined), -2.84% (inactive). `CCOc1ccc(NC(=O)CC(Cc2ccc(Cl)cc2)C(=O)O)cc1` (centres undefined): the inhibition is -2.62% (inactive). With `FC(F)(F)c1nnc2c3ccccc3c(Cl)nn12` the figure was 5.58% (inactive); with `Cc1cc(C)nc(N/N=C/c2c(C)oc3ccccc23)n1`, 29.2% (inactive). With `COCCCC1CCN(C(=O)C2CCC(=O)N(C3CCCCCC3)C2)CC1` (centres undefined) the figure was -6.64% (inactive); with `O=C(c1ccc(-c2ccccc2)cc1)C1CCCN(C(=O)c2cncs2)C1` (centres undefined), 16.3% (inactive). The value for `Cc1cc(NC(=O)[C@H](C)NC(=O)c2ccco2)ccc1Br` was 4.7% (inactive). For the compound `COC(=O)C1=CN(Cc2ccc(OC)cc2)C=C(C(=O)OC)C1c1ccc(O)c(OC)c1`, the inhibition is -14.4% (inactive). With `O=C(Nc1cccc(-c2cscn2)c1)C1CCN(Cc2ccsc2)CC1`, the inhibition is -4.07% (inactive). The value for `O=C(Nc1cccc(NC(=O)c2ccc(Br)cc2)c1)c1ccccc1` was -7.53% (inactive); that for `Clc1ccccc1CSc1nnc(-c2ccco2)c(-c2ccco2)n1` was -3.95% (inactive). The value for `Clc1ccc(-c2nnc(SCc3nc4ccccc4s3)o2)cc1` was 61.6% (active). The value for `COc1cccc(NC(C)=[N+](C)CCNS(=O)(=O)c2ccc(Cl)cc2)c1` was 119% (active); that for `CCOc1ccc(CN(C)C(=O)c2ccc(=O)[nH]c2)cc1` was -3.04% (inactive). For the compound `CC(C)(C)Nc1nc(-c2ccccn2)nc2ccccc12`, the inhibition was -14.9% (inactive). As to `CCc1nc2ccc(C(=O)N3CCN(c4cccc(Cl)c4)CC3)cc2nc1CC`, the inhibition was -14% (inactive). In the case of `Cc1cc(/C=C2/SC(=O)N(CC(=O)N3CCCC3)C2=O)c(C)n1C`, the inhibition is -6.33% (inactive). On to `O=C(COc1ccccc1Cl)N1CCCCCCC1`, for which the inhibition is 36.9% (inactive). For the compound `OCc1ccc(OCCCOc2cccc3cccnc23)cc1`, the inhibition was 31.7% (inactive). In the case of `CN(C)CCCN(C(=O)c1ccc(S(=O)(=O)N2CCCCCC2)cc1)c1nc2ccc(Br)cc2s1`, the inhibition is 0.697% (inactive). For `CCC1(CC)Cc2ccccc2-c2nc(CCl)[nH]c(=O)c21`, the inhibition was -4.46% (inactive). The value for `COc1ccc(S(=O)(=O)NC(C)C(=O)N2CCCCCC2)cc1` (centres undefined) was -16.1% (inactive). Regarding `O=C(O)c1cc(S(=O)(=O)NC2CCCc3ccccc32)ccc1O` (centres undefined), the inhibition is 16.7% (inactive). In the case of `COc1ccc(C(CC(=O)c2ccccc2)S(=O)(=O)c2ccccc2)cc1` (centres undefined), the inhibition is 26.9% (active). With `Cc1csc(NC(=O)CSc2nnc(-c3cccnc3)o2)n1`, the inhibition was -20.1% (inactive). With `CSc1nnc(C2CCCN(CC(=O)Nc3ccccc3N3CCOCC3)C2)n1C(C)C` (centres undefined) the figure was -9.97% (inactive); with `CCc1ccc(NC2Nc3cc(C)nn3S2)cc1` (centres undefined), 52% (active); with `COc1ccc(C(=O)Nc2ccc3c(c2)OCO3)cc1OC`, 99% (active). Regarding `O=C(NC1CCCC1)C(c1ccc(Cl)cc1)N(C(=O)c1csnn1)C1CC1` (centres undefined), the inhibition is 2.36% (inactive). With `Cc1ccc(-n2nc(C)c(/C=N/NC(=O)c3cccs3)c2Cl)cc1` the figure was 41% (active); with `CCOC(=O)c1cc2cc(C)ccc2[nH]1`, 168% (active). The value for `Oc1ccc(/C=N/Nc2ccc(C(F)(F)F)cn2)cc1O` was 108% (active); that for `OC(COc1ccc2ccccc2c1)Cn1cncn1` (centres undefined) was 11% (inactive).

With `CCOC(=O)c1ccc(NC(=S)Nc2cc(C)cc(C)n2)cc1`, the inhibition was -12.4% (inactive). As for `Cc1cccc(-n2c(C)cc(/C=N\NC(=O)c3cccs3)c2C)c1`, the inhibition is 85.9% (active). With `CCN(CC)Cc1cc(C(C)=O)ccc1O` the figure was -16.1% (inactive); with `Cc1ccsc1/C=N/Nc1ccc(Cl)nn1`, 17.1% (inactive); with `CCn1cc(/C=C(\NC(=O)c2cc(OC)c(OC)c(OC)c2)C(=O)N2CCN(C)CC2)c2ccccc21`, -5.81% (inactive). The value for `Cc1ccc2c(c1)C(c1ccccc1)N(C(=O)c1ccc(F)cc1)CC(=O)N2` (centres undefined) was -4.25% (inactive); that for `Cc1occc(=O)c1OCc1ccc(F)cc1` was -2.22% (inactive); that for `O=C(Cn1c[n+](CC(=O)c2ccc([N+](=O)[O-])cc2)cn1)c1ccc([N+](=O)[O-])cc1` was -3.01% (inactive) and 31.4% (inactive). The value for `CCCc1nn2c(=O)cc(CSCC(=O)Nc3cccc(C)c3)nc2s1` was 9.11% (inactive).

As to `CCOc1ccc(C(=O)Nc2cccc(SC)c2)cc1`, the inhibition was 47.7% (active). `COC(=O)CCc1ccccc1S(=O)(=O)N(CCC(=O)OC)Cc1ccccc1`: the inhibition was -5.55% (inactive). The value for `CN(CC1CCCO1)S(=O)(=O)c1ccc(C(=O)Nc2ccc([N+](=O)[O-])cc2)cc1` (centres undefined) was 14% (inactive); that for `Cc1nnc2sc(-c3ccco3)nn12` was -4.02% (inactive). With `Cn1sc(=O)c2cc(S(=O)(=O)NC3CC3)ccc21` the figure was -7.9% (inactive); with `Cc1ccc(NC2CCCN(C(=O)CCc3cn[nH]c3)C2)cc1C` (centres undefined), 9.62% (inactive); with `CCOC(=O)c1sc(NC(=O)CSc2nc(O)c(Cc3ccccc3)c(=O)[nH]2)nc1C`, 107% (inactive).
